High-throughput results (PubChem BioAssay)
Shown is part of a subset that was picked to be rich in hits.
Methyltransferases: Primary Screen for Target Class Profiling of Small Molecule Inhibitors of Methyltransferases. purified enzyme, MTase-Glo SAH luminescence; active compounds read low. calls only at 40 µM. 3.9% of 25,000 active; call rule not given here
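Each enzyme was assayed with SAM and its substrate. SAH formation detected by MTase-Glo luminescence; single-point 40 uM screen[…].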
Of the large screens only hits and unclear results are named; the others gave an inactive call; ! = not confirmed by another sample.

CC(C)CCn1c(=O)c2ccc(C(=O)NC3CCCCC3)cc2n2c(=O)n(CC(=O)NC(C)C)nc12	none
COc1ccccc1CNCCCCCCNCCCCCCCCNCCCCCCNCc1ccccc1OC	Methyltransferases active
O=C1CN(Cc2cccc(Br)c2)S(=O)(=O)c2ccccc2N1Cc1ccc(F)cc1	none
CNCCC(c1cccs1)c1ccc(O)c2ccccc12 (stereo unspecified)	Methyltransferases active
COc1cccc([S+](=O)([O-])N2CCC23Cc2ccccc2NC3=O)c1 (stereo unspecified)	none
O=C(CCCc1nnc2n3nc(-c4ccccc4)nc3c3ccccc3n12)NCCN1CCCC1	Methyltransferases active
COc1cccc(CN2C(=O)c3cc4ccccc4n3CC2(C)C(=O)NCCCOC(C)C)c1 (stereo unspecified)	none
COc1cc2c(cc1CN1CCC3(CCCNC3)C1)OCCCO2 (stereo unspecified)	none
CCCn1c(=O)c2cc(F)ccc2n2c(SCC(=O)NC3CCCC3)nnc12	none
CCc1ccc(S(=O)(=O)c2nnn3c2nc(NC2CC2)c2cc(Cl)ccc23)cc1	none
CCN1C(=O)c2cc(C(=O)Nc3cccc(Cl)c3C)nn2CC1(C)C(=O)NC1CCCC1 (stereo unspecified)	none
CC1(C(=O)NC2CCCCCC2)Cn2c(ccc2-c2ccccc2)C(=O)N1CCC1=CCCCC1 (stereo unspecified)	none
CCN(CC)CCCC(C)Nc1c2ccc(Cl)cc2nc2ccc(OC)cc12 (stereo unspecified)	Methyltransferases active!
O=C(NCCCCN1CCN(c2cccc(Cl)c2Cl)CC1)c1cc2ccccc2s1	none
Cc1cccc(NC(=O)N2CCn3cccc3C2C)c1 (stereo unspecified)	none
C=Cc1ccc(Cn2nc3n(CC(C)C)c(=O)c4ccc(C(=O)NCC(C)C)cc4n3c2=O)cc1	none
Cn1cc(-c2ccc3c(c2)CCN3C(=O)Cc2cccc(C(F)(F)F)c2)c2c(N)ncnc21	none
COc1cc(/C=C/C(=O)OC2CC3CCC2(C)C3(C)C)ccc1O (stereo unspecified)	none
CCc1cc2c(cc3n2CC(C)(C(=O)NC2CCCCCC2)N(c2ccccc2C)C3=O)s1 (stereo unspecified)	none
COCCN1CCCC(c2[nH]ccc2C(=O)NCCc2nc3ccccc3[nH]2)C1 (stereo unspecified)	none
Cn1c(=O)n(C)c2cc(S(=O)(=O)Nc3ccc(Br)cc3)ccc21	none
Cc1ccc(NC(=O)c2cc3n(n2)CC(C)(C(=O)NC2CCCCCC2)N(C)C3=O)cc1 (stereo unspecified)	none
OC[C@H]1O[C@@H](n2cnc3cncnc32)[C@H](O)[C@@H]1O	Methyltransferases active
COc1ccc(N2C(=O)c3cc4ccc(OC)cc4n3CC2(C)C(=O)NC2CCCCC2)cc1 (stereo unspecified)	none
CCNC(=O)N1C[C@@H](F)[C@@H](OCc2nc3ccc(F)cc3[nH]2)C1	none
CCN1C(=O)c2cc(C(=O)Nc3ccc(C)c(C)c3)nn2CC1(C)C(=O)NC1CCCC1 (stereo unspecified)	none
Cc1ccc(Cn2c(=O)c3ccccc3n3c(=O)n(Cc4ccccc4)nc23)cc1	none
CC(C)Cc1ccc(S(=O)(=O)NCCn2c(CCc3ccccc3)nc3ccccc32)cc1	none
COc1c2c(c(C)c3c1C(=O)OC3)O[C@@]1(C)C[C@@H](O)[C@]34O[C@](OC)(CC[C@]3(C)[C@H]1C2)OC4(C)C	none
O=C(CCCc1nnc2n3nc(-c4ccccc4)nc3c3ccccc3n12)NCc1ccccc1	none
COc1ccc(OC)c(CNC(=O)c2cc3n(n2)CC(C)(C(=O)NCCC(C)C)N(C)C3=O)c1 (stereo unspecified)	none
COc1c2c(c(C)c3c1C(=O)OC3)O[C@@]1(C)C[C@@H](OC(C)=O)[C@]34O[C@](OC)(CC[C@]3(C)[C@H]1C2)OC4(C)C	Methyltransferases active
C=C1C(=O)OC2/C=C(\CO)CC/C=C(\C=O)CC(OC(=O)CC(C)C)C12 (stereo unspecified)	Methyltransferases active
CC1(C(=O)NCc2ccccc2)Cn2cnc(C(=O)N3CCc4ccccc43)c2C(=O)N1C1CC1 (stereo unspecified)	none
CC(C)Cn1c(=O)c2ccc(C(=O)NC3CCCCC3)cc2n2c(=O)n(CC(=O)NC3CCCC3)nc12	none
Cc1ccc(-c2n[nH]n3c2nc(=O)c2ccc(C(=O)NCCC(C)C)cc23)cc1	none
COc1ccc(C(=O)Cn2nc3n(CC(C)C)c(=O)c4ccccc4n3c2=O)cc1	none
O=c1[nH]c2ccc(S(=O)(=O)N3CCCc4ccccc43)cc2[nH]1	none
CC(C)(C)c1cc2n(n1)CC(C)(C(=O)NC1CCCCC1)N(Cc1cccc(F)c1)C2=O (stereo unspecified)	none
COC(=O)c1ncn2c1C(=O)N(c1cccc(C)c1C)C(C)(C(=O)NCc1ccccc1OC)C2 (stereo unspecified)	none
CC1(C)CC[C@]2(C(=O)O[C@@H]3O[C@H](CO)[C@@H](O)[C@H](O)[C@H]3O)CC[C@]3(C)C(=CCC4[C@@]5(C)C[C@@H](O)[C@H](O)[C@@](C)(CO)C5CC[C@]43C)C2[C@@H]1O (stereo partly specified)	Methyltransferases active
CC(=O)Nc1c2n(c3ccc(F)cc13)CC(C)(C(=O)NC1CCCC1)N(C1CCC(C)CC1)C2=O (stereo unspecified)	none
Cc1cc2c(cc3n2CC(C(=O)NC2CCCCCC2)(c2ccccc2)N(Cc2ccccc2)C3=O)o1 (stereo unspecified)	none
CCOc1ccccc1NS(=O)(=O)c1cc2[nH]c(=O)[nH]c2cc1Cl	none
CC1CCC(NC(=O)C2(C)Cn3c(ccc3-c3ccco3)C(=O)N2CCc2ccc(Cl)cc2)CC1 (stereo unspecified)	none
CC(C)(C)c1cc2n(n1)CC(C)(C(=O)NCc1ccccc1)N(Cc1ccccc1Cl)C2=O (stereo unspecified)	none
CCOc1ccc(-c2cc3n(n2)CC(C)(C(=O)NC2CCCCC2)N(CCCOC)C3=O)cc1 (stereo unspecified)	none
CN(C)CCNC(=O)c1cc2n(n1)CC(C)(C(=O)NCc1ccccc1)N(C)C2=O (stereo unspecified)	none
O=C(O)CSc1cc(NS(=O)(=O)c2ccc(Br)cc2)c2ccccc2c1O	Methyltransferases active
Cc1ccccc1Cn1nc2n(CC(C)C)c(=O)c3ccc(C(=O)NC(C)C)cc3n2c1=O	none
COc1cc2c(cc1-c1c(C)noc1C)ncc1[nH]c(=O)n([C@H](C)c3ccccn3)c12	Methyltransferases active!
CC1(C)N=C(c2ccccc2)C(=O)N1CC(=O)N1CCN(c2ccccc2F)CC1	none
CC(C)C1c2cccn2CCN1C(=O)Nc1cccc(F)c1 (stereo unspecified)	none
CCCN1C(=O)c2cc(C(=O)NCCc3ccc(Cl)cc3)nn2CC1(C)C(=O)NC1CCCC1 (stereo unspecified)	none
CN1CCN(Cc2ccc(NC(=O)Cc3ccc(Oc4cc(NC(=O)C5CC5)ncn4)cc3)cc2C(F)(F)F)CC1	Methyltransferases active
COc1ccc(NC(=O)N2CCn3cccc3C2C(C)C)cc1OC (stereo unspecified)	none
CCC(C)NC(=O)c1ccc2c(=O)n(CC(C)C)c3nn(Cc4cccc(F)c4)c(=O)n3c2c1 (stereo unspecified)	none
CCOC(=O)c1cccc(NC(=O)c2cc3n(n2)CC(C)(C(=O)NC2CCCCC2)N(C)C3=O)c1 (stereo unspecified)	none
COc1ccc(-c2cc3n(n2)CC(C)(C(=O)NCc2ccccc2)N(CCc2ccc(Cl)cc2)C3=O)cc1 (stereo unspecified)	none
CCC(C)NC(=O)c1ccc2c(=O)n(C)c3nn(Cc4cccc(C)c4)c(=O)n3c2c1 (stereo unspecified)	none
Cc1c(Cl)cccc1N1C(=O)c2cc(C(C)(C)C)nn2CC1(C)C(=O)NC1CCCCC1 (stereo unspecified)	none
O=S(=O)(c1cc(F)ccc1F)N1CCC(n2cc(CCCO)nn2)CC1	none
Cc1ccc(NC(=O)CSc2nnc3n(Cc4ccccc4)c(=O)c4ccccc4n23)c(C)c1	none
O=C(Cn1nc(-c2ccccc2)c2ccccc21)N1CCN(c2ccccc2F)CC1	none
COc1ccccc1CNC(=O)C1(C)Cn2c(cc3ccccc32)C(=O)N1CCN1CCOCC1 (stereo unspecified)	none
Cc1cnc(CCNC(=O)c2ccc(C#N)cc2)n1C1CC1	none
